# According to PubChem BioAssay (NCATS):
# Values joined by “and” are separate entries in the source; they are usually repeats but may differ in a detail not shown here. Equal entries are not always repeated. Inconclusive results are not listed. Active and inactive are the calls of the source. Calls follow the shape of the dose curve; as a rule, active = well fitted cell-killing curve with a large enough effect; inconclusive = small, poorly fitted or top-dose-only effect, or effect the other way; inactive = no such curve, though single readings can be large or run the other way.
# Test: Viability qHTS for spleen associated tyrosine kinase inhibitor (SYKi) drug resistant MV4-11 cells (AID 1963824); also: nearly all actives have a fitted effect of over 35% in size
# Details: SYKi-resistant MV4-11 viability, CellTiter-Glo, 72 h; series mostly up to 45 µM; viability, % of control: at the top concentration
# Procedure, shortened: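 SYK-inhibitor-resistant MV4-11 AML cells were seeded at 500 per well onto compound and cultured 72 hours (37 °C, 5% CO2). CellTiter-Glo was then added, and after 10 min at room temperature, luminescence gave viability.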
# Potency is read from the fitted curve at half-maximal effect.
SMILES,Potency,"viability, % of control"
CNC(C)C(=O)NC(C(=O)N1CCCC1c1nc(C(=O)c2ccc(F)cc2)cs1)C1CCCCC1 (stereo not given),2.59 µM (active),–
Cc1nc(Nc2n[nH]c3c2CN(C(=O)NC(CN(C)C)c2ccccc2)C3(C)C)c2sccc2n1 (stereo not given),0.0164 µM (active),–
CC(C)(c1ccc(O)cc1)c1ccc(O)cc1,27.9 µM (active),–
CC1=C(C)C(=O)OC(C(C)C2C(O)CC3C4C5OC5C5(O)CC(OC6OC(CO)C(OC7OC(C)C(O)C(O)C7O)C(O)C6O)CC(O)C5(C)C4CCC32C)C1 (stereo not given),–,80.7% [at 17.3 µM] (inactive)
C=C(C(=O)O)[C@H]1C[C@]2(C)[C@@H](O)CC[C@]23O[C@H]1C[C@@H]3C,–,77.7% (inactive)
C=CC(=O)N[C@H]1CCOC[C@H]1Nc1ncc2cc(-c3c(Cl)c(OC)cc(OC)c3Cl)ccc2n1,20.9 µM (active),–
CCCn1cc2c(nc(NC(=O)Nc3ccc(OC)cc3)n3nc(-c4ccco4)nc23)n1,–,79.6% (inactive)
C[C@H](NC(c1cccc2[nH]c(=O)c(=O)[nH]c12)P(=O)(O)O)c1ccc(Br)cc1 (stereo not given in full),14.6 µM (active),–
CC(=O)NC(C)c1cnc(-c2cnc(Oc3ccc(OC(C)C)cc3)s2)s1 (stereo not given),10.3 µM (active),–
CC(Oc1ccc2[nH]nc(/C=C/c3cnn(CCO)c3)c2c1)c1c(Cl)cncc1Cl (stereo not given),0.0116 µM (active),–
Cc1ccc(NS(=O)(=O)c2cc3c(cc2N(C)C)CCC(=O)N3)cc1C,18.4 µM (active),–
C[C@]12C=C[C@@]3(CCC4[C@](C)(CO)CCC[C@@]4(C)C3CC1)C2 (stereo not given in full),9.2 µM (active),–
C=C1C(O[C@@H]2O[C@H](CO)[C@@H](O)[C@H](O)[C@@H]2O)CC2C(C)(C)C(O)CCC2(C)C1CC/C(C)=C\CO (stereo not given in full),–,86.7% [at 17.3 µM] (inactive)
CC1=C(c2ccc(NC(=O)c3c(F)cccc3F)cc2)CN(c2nccs2)CC1,2.59 µM (active),–
COc1ccccc1[C@@H]1C2=C(CC(C)(C)CC2=O)Nc2n[nH]c(C(F)(F)F)c21,23.1 µM (active),–
Cn1cnc(-c2nccc3c(=O)[nH]c(OCCCC(F)(F)F)nc23)c1,9.2 µM (active),–
Cc1cc(C)c(NC(=O)N(Cc2ccc3c(c2)Cc2ccccc2-3)C2CCCCCC2)c(C)c1,16.4 µM (active),–
C/C=C1\[C@H](O[C@@H]2O[C@H](CO)[C@@H](O)[C@H](O)[C@H]2O)OC=C(C(=O)OC)[C@H]1CC(=O)OC[C@H]1O[C@@H](OCCc2ccc(O)cc2)[C@H](O)[C@@H](O)[C@@H]1O,–,81.4% [at 17.3 µM] (inactive)
CC(C)n1nc(Cc2cccc3ccccc23)c2c(N)ncnc21,8.2 µM (active),–
C#Cc1cccc(Nc2ncnc3cc(OC)c(OC)cc23)c1,1.64 µM (active),–

SMILES,Potency,"viability, % of control"
C=CC(=O)Nc1cccc(Nc2nc(Nc3ccccc3)ncc2C)c1,0.651 µM (active),–
O=C(Nc1cccc([N+](=O)[O-])c1)c1cccc(S(=O)(=O)N2CCCCCC2)c1,6.51 µM (active),–
CC1(C)CC[C@]2(C(=O)O[C@@H]3O[C@H](CO)[C@@H](O)[C@H](O)[C@H]3O)CC[C@]3(C)C(=CCC4[C@@]5(C)CC[C@H](O[C@@H]6O[C@H](C(=O)O)[C@@H](O[C@@H]7O[C@H](CO)[C@@H](O)[C@H](O)[C@H]7O)[C@H](O)[C@H]6O)C(C)(C)C5CC[C@]43C)C2C1 (stereo not given in full),–,88% [at 9.25 µM] (inactive)
OC1C=C2C3CN(Cc4cc5c(cc43)OCO5)C2CC1O (stereo not given),5.17 µM (active),–
OC(CNCCc1c[nH]c2ccccc12)Cn1c2ccccc2c2ccccc21 (stereo not given),5.17 µM (active),–
O=C(Nc1ccc(C(O)(C(F)(F)F)C(F)(F)F)cc1)c1ccc(C(F)(F)F)cc1,1.84 µM (active),–
O=C(/C=C/c1ccc(O)c(O)c1)OC[C@H]1O[C@@H](OC2CCCCC2O)[C@H](O)[C@@H](O)[C@@H]1O (stereo not given in full),–,107% [at 17.3 µM] (inactive)
O=C(O)c1cc(N(Cc2ccc(C3CCCCC3)cc2)C(=O)c2ccc(Oc3ccccc3)cc2)ccc1O,16.4 µM (active),–
CC(Cc1cccc(C(F)(F)F)c1)NCCOC(=O)c1ccccc1 (stereo not given),–,85.5% (inactive)
CNc1cc(OC)c(C(=O)N[C@@H]2CCN(Cc3ccccc3)[C@@H]2C)cc1Cl,14.6 µM (active),–
CC(=O)C1=CCC2C3CC=C4CC(O)CC(O)C4(C)C3C(O)CC12C (stereo not given),16.1 µM (active),–
CC(C)S(=O)(=O)NC[C@H](C)c1ccc(-c2ccc(CCNS(C)(=O)=O)cc2)cc1,2.31 µM (active),–
Cc1cnc(-c2ccccc2C(C)C)nc1NCc1ccc(-n2ccnn2)cc1,16.4 µM (active) and 14.8 µM (active),–
CN(C)CCCNc1c2ccccc2nc2c1[nH]c1ccccc12,0.731 µM (active),–
CC1(CO)CC(O)[C@]2(C(=O)O)CCC34CC3(C=CC3[C@]5(C)C(CC[C@]34C)C(C)(CO)[C@@H](O)[C@H](O)[C@@H]5O)C2C1 (stereo not given in full),11.2 µM (active),–
COC(=O)c1ccc2c(c1)[nH]c1ncnc(NCCCN3CCCCC3)c12,9.2 µM (active),–
NS(=O)(=O)Nc1ncnc(OCCOc2ncc(Br)cn2)c1-c1ccc(Br)cc1,14.6 µM (active),–
CC(C)S(=O)(=O)Nc1ccc(F)c(C(=O)c2c[nH]c3ncc(-c4cccnc4)cc23)c1F,2.91 µM (active),–
C=C1C(O)C(O)C2(CC3C(C)=CCC4C(C)(CO)CCCC34C)OC2C1O (stereo not given),–,83.4% (inactive)
CC[C@@H](C)[C@@H]1OC2(C=C[C@H]1C)C[C@@H]1C[C@H](C/C=C(\C)[C@H](O[C@H]3C[C@H](OC)[C@H](O[C@H]4C[C@H](OC)[C@H](NC(C)=O)[C@H](C)O4)[C@H](C)O3)[C@H](C)/C=C/C=C3\CO[C@H]4[C@H](O)C(C)=C[C@@H](C(=O)O1)[C@@]34O)O2 (stereo not given in full),2.27 µM (active),–
